PubChem BioAssay (NCATS)
Records with an inconclusive call do not appear. Active and inactive are the calls of the source.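 The calls were made as follows: active = dose-dependent loss of cell ATP signal giving a full or clear fitted curve, ranked by lower potency value; inconclusive = weak partial curve or response only at the top dose; inactive = no loss of viability signal.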

assay: Cell Viability - Jurkat (AID 426); conditions: qHTS;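 also: cells exposed to compound for 40 hours at 37 °C before ATP read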
From the text: NIH Chemical Genomics Center [NCGC]
NIH Molecular Libraries Screening Centers Network [MLSCN]
National Institutes of Environmental Health Sciences [NIEHS]
National Toxicology Program [NTP]
We have developed a 1536-well cell-based assay for quantitative high throughput screening (qHTS) against a number of cell lines to determine in vitro cytotoxicity of small molecules. This particular assay uses the Jurkat cell line (Clone E6-1) which is derived from the human T cell leukemia.
NCGC Assay Protocol Summary:
The CellTiter-Glo luminescent cell viability assay (Promega) is a homogeneous method to measure the number of viable cells in culture. The end point readout of this assay is based on quantitation of intracellular ATP, an indicator of metabolic activity, using the luciferase reaction. Luciferase catalyzes the oxidation of beetle Luciferin to oxyluciferin and light in the presence of ATP. The luminescent signal is proportional to amount of ATP present.
Using the CellTiter-Glo luminescent cell viability assay, the amount of cellular ATP was measured in the Jurkat cell line with complete culture medium following compound treatment for 40 hours. The assay was performed in opaque white Kalypsys 1536-well plates. In the screen, tamoxifen and doxorubicin were used as positive controls. Library compounds were measured for their ability to cause acute toxicity in the cell line, as reflected by a decrease in intracellular ATP levels, in a concentration-dependent manner. […] AC50 values were determined from concentration-response data modeled with the standard Hill equation.
qHTS protocol for CellTiter Glo Jurkat cellular assay
[Step] [Parameter] [Value] [Description]
1. Reagent; 5 uL; 5000 Jurkat cells/well
3. Controls; 23 nL; Tamoxifen 0.34 uM to 100 uM & Doxorubicin 0.02 nM to 100 uM
4. Time; 40 hr; 37 °C incubation
5. Reagent; 5 uL; CellTiter Glo reagent
6. Time; 20 min; Room Temperature
7. Detection; Luminescence; Viewlux plate reader
Keywords: cell viability, cytotoxicity, Jurkat cell line, luminescence, NTPHTS, NTPHTS_NCGC, NIEHS, EPA, DSSTox, MLSMR, MLSCN, NIH Roadmap, qHTS, NCGC
Potency is read from the fitted curve at half-maximal effect.

SMILES | Potency
Oc1cccc(Nc2ccccc2)c1 | > 92 µM (inactive)
CCCCCNCCCCC | > 92 µM (inactive)
CCC(C)=O | > 92 µM (inactive)
CC(C)CCOC(=O)/C=C/c1ccccc1 | > 92 µM (inactive)
NC(=O)c1cccc([N+](=O)[O-])c1 | > 92 µM (inactive)
O=Cc1ccc(CO)o1 | > 92 µM (inactive)
Nc1cc(Cl)c([N+](=O)[O-])cc1O | > 92 µM (inactive)
Cc1cccc2ccccc12 | > 92 µM (inactive)
CC(C)Cc1nccs1 | > 92 µM (inactive)
CN(C)c1cccc(O)c1 | > 92 µM (inactive)
Nc1cccc(O)c1 | > 92 µM (inactive)
COC(=O)c1ccccc1 | > 92 µM (inactive)
OC/C(Br)=C(\Br)CO | > 92 µM (inactive)
CCCCOCCOCCOCCCC | > 92 µM (inactive)
C=CCCCCCCC=C | > 92 µM (inactive)
O=C(O)c1ccccc1Cl | > 92 µM (inactive)
NC(=S)NNC(N)=S | > 92 µM (inactive)
Cc1ccc2ncccc2c1 | > 92 µM (inactive)
CC(O)CC(C)O (stereo not given) | > 92 µM (inactive)
C=CCCC | > 92 µM (inactive)

SMILES | Potency
CCCCC=O | > 92 µM (inactive)
C[C@@H]1O[C@@H](O[C@@H]2[C@@H](O)[C@H](OCCc3ccc(O)c(O)c3)O[C@H](CO[C@@H]3O[C@H](CO)[C@@H](O)[C@H](O)[C@H]3O)[C@H]2OC(=O)/C=C/c2ccc(O)c(O)c2)[C@H](O)[C@H](O)[C@H]1O | > 92 µM (inactive)
CC/C=C/C#N | > 92 µM (inactive)
CCC(C)(C)C | > 92 µM (inactive)
O=C1CCCCC1 | > 92 µM (inactive)
O=[N+]([O-])c1cc(C(F)(F)F)ccc1Cl | > 92 µM (inactive)
O=C(O)CCSSCCC(=O)O | > 92 µM (inactive)
Cc1ccc(C(=O)O)cc1 | > 92 µM (inactive)
ClCCl | > 92 µM (inactive)
CNC(=O)c1ccccc1 | > 92 µM (inactive)
NCCCCCCN | > 92 µM (inactive)
O=C(O)/C=C/C(=O)O | > 92 µM (inactive)
C/C(C=O)=C/c1ccccc1 | > 92 µM (inactive)
C(=C/c1ccccc1)/c1ccccc1 | > 92 µM (inactive)
O=C(O)c1cccc([N+](=O)[O-])c1 | > 92 µM (inactive)
CC(=C/C=C/C(C)=C/C=C/C=C(C)/C=C/C=C(C)/C=C/C(=O)O)/C=C/C(=O)O | > 92 µM (inactive)
CCCCC(CC)CNCC(CC)CCCC (stereo not given) | > 92 µM (inactive)
CC(C)(O)CCC(C)(C)O | > 92 µM (inactive)
Cc1ccccc1C(N)=O | > 92 µM (inactive)
O=CNc1ccccc1 | > 92 µM (inactive)
